Measured values reported in PubChem BioAssay (Tox21).
Several values for one entry are separate records, joined by “and”; a condition that tells them apart may be missing. Equal values may be shown once. Results filed as inconclusive are left out. A structure can be active in one record and inactive in another. Activity calls are given as the source filed them. Unless noted, calls come from the whole dose curve; as a rule, active = well fitted curve in the direction sought with a large enough effect in the repeat runs; inconclusive = weak or mixed curves; inactive = no such curve, though single readings can be large; an effect the other way counts as inactive or inconclusive.

How the values were obtained:
[1] = qHTS assay to identify small molecule agonists of the peroxisome proliferator-activated receptor delta (PPARd) signaling pathway - cell viability counter screen (AID 743211); note: nearly all actives have a fitted effect of over 55% in size
Outline: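 In the same wells used for beta-lactamase reporter measurement, cytotoxicity is scored by CellTiter-Glo. HEK293H PPARd-bla cells receive compound for 17 h at 37C following a 5 h settling period.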

[2] = target: Peroxisome proliferator-activated receptor delta (Homo sapiens) (UniProt Q03181); experiment: qHTS assay to identify small molecule agonists of the peroxisome proliferator-activated receptor delta (PPARd) signaling pathway (AID 743212; calls by dose curve;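 note: HEK293H cells with PPARd UAS beta-lactamase reporter GeneBLAzer system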)
Outline: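 Steps: seed PPARd-bla HEK293H cells; incubate 5 h, 37 C, 5% CO2; add compounds in DMSO; incubate, 37 C; add LiveBLAzer B/G FRET substrate; hold 2 h at room temperature; measure fluorescence.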

[3] = qHTS assay to identify small molecule antagonists of the peroxisome proliferator-activated receptor delta (PPARd) signaling pathway - cell viability counter screen (AID 743213); note: nearly all actives have a fitted effect of over 50% in size
Outline: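 PPARd-bla HEK293H cells were treated with compounds plus agonist L165041 (300 nM final) for 17 h at 37 C. Viability was then read in the same wells by CellTiter-Glo luminescence after 30 min at room temperature.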

[4] = qHTS assay to identify small molecule agonists of the farnesoid-X-receptor (FXR) signaling pathway - cell viability counter screen (AID 743218); note: nearly all actives have a fitted effect of over 45% in size
Outline: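 Quantitative HTS counter screen measuring ATP-based viability via CellTiter-Glo luminescence in HEK 293T cells carrying a UAS-driven beta-lactamase reporter, after 16 h compound exposure at 37 C.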

[5] = target: Bile acid receptor (Homo sapiens) (UniProt Q96RI1); experiment: qHTS assay to identify small molecule agonists of the farnesoid-X-receptor (FXR) signaling pathway (AID 743220; active = well fitted activation curve with a large enough effect in the signal ratio in the repeat runs, not every such curve was filed as active; the % refers to the signal ratio)
Outline: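 FXR-UAS-bla HEK 293T cells carrying a UAS-driven beta-lactamase reporter were plated for 5 h at 37C/5% CO2, then exposed to DMSO-dissolved Tox21 10K compounds for 16 h at 37C. A LiveBLAzer B/G FRET substrate was loaded for 2 h at room temperature before fluorescence reading.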

[6] = qHTS assay to identify small molecule antagonists of the farnesoid-X-receptor (FXR) signaling pathway - cell viability counter screen (AID 743221; active = well fitted cell-killing curve with a large enough effect in the repeat runs, not every such curve was filed as active; note: nearly all actives have a fitted effect of over 50% in size)
Outline: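 Here viability was scored by luminescence after CellTiter-Glo addition to wells already read for beta-lactamase. Prior treatment: compound plus CDCA (50 uM final), 16 h, 37 C, HEK 293T FXR-bla cells.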

[7] = target: Vitamin D3 receptor (Homo sapiens) (UniProt P11473); experiment: qHTS assay to identify small molecule agonists of the vitamin D receptor (VDR) signaling pathway (AID 743222; calls by dose curve)
Outline: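 Tox21 cell reporter format: VDR-bla line, 16 h compound exposure in 5% CO2 at 37C, then fluorescence intensity after 2 h with LiveBLAzer B/G FRET substrate.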

[8] = target: Vitamin D3 receptor (Homo sapiens) (UniProt P11473); experiment: qHTS assay to identify small molecule antagonists of the vitamin D receptor (VDR) signaling pathway (AID 743223; active = well fitted inhibition curve with a large enough effect in the signal ratio in the repeat runs, not every such curve was filed as active; the % refers to the signal ratio)
Outline: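 Inhibition of agonist-driven VDR signalling is scored in VDR-bla cells: 3 nM final 1alpha,25-dihydroxyvitamin D3 plus compound, 16 h at 37C, then beta-lactamase detection by FRET substrate fluorescence after 2 h.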

[9] = qHTS assay to identify small molecule agonists of the vitamin D receptor (VDR) signaling pathway - cell viability counter screen (AID 743224); note: nearly all actives have a fitted effect of over 50% in size; note: potency is the fitted concentration of half-maximal effect
Outline: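 CellTiter-Glo viability readout on VDR-bla cells, measured after 16 h of compound treatment at 37C in the same wells.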

[10] = qHTS assay to identify small molecule antagonists of the vitamin D receptor (VDR) signaling pathway - cell viability counter screen (AID 743225); note: nearly all actives have a fitted effect of over 50% in size
Outline: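 Compounds were pinned onto VDR-bla HEK 293T cells together with 1-alpha,25-dihydroxyvitamin D3 at 3 nM final. After 16 h at 37C and 5% CO2 plus the reporter readout, cell viability was measured by CellTiter-Glo luminescence (30 min, room temperature).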

[11] = qHTS assay to identify small molecule agonists of the NFkB signaling pathway (AID 1159509; active = well fitted curve in the direction sought with a large enough effect in the signal ratio in the repeat runs, not every such curve was filed as active; the % refers to the signal ratio; note: series mostly up to about 61 µM)
Outline: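 Beta-lactamase reporter assay run in quantitative high-throughput format on an NF-kB-responsive ME-180 line, with 5 hr compound treatment and a FRET-based blue/green fluorescence readout.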

[12] = qHTS assay to identify small molecule agonists of the NFkB signaling pathway - cell viability counter screen (AID 1159515; calls by dose curve; note: series mostly up to about 61 µM; nearly all actives have a fitted effect of over 55% in size)
Outline: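 Tox21 library compounds were tested for cytotoxicity against NFkB-bla ME-180 cells during a 5 hr exposure at 37 C. CellTiter-Glo luminescence served as the viability read-out.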

[13] = qHTS assay to identify small molecule agonists of the endoplasmic reticulum stress response signaling pathway (AID 1159516; active = well fitted activation curve with a large enough effect in the signal ratio in the repeat runs, not every such curve was filed as active; the % refers to the signal ratio)
Outline: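 Fluorescence at 460 and 530 nm (405 nm excitation) reports beta-lactamase from an ER stress response element in HeLa cells treated 5 hr at 37 C.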

[14] = qHTS assay to identify small molecule agonists of the endoplasmic reticulum stress response signaling pathway - cell viability counter screen (AID 1159517; calls by dose curve)
Outline: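 After overnight attachment, ESRE-bla HeLa cells were treated with Tox21 library compounds for 5 hr. CellTiter-Glo luminescence, read 30 min post-addition at room temperature, reported viability.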

[15] = qHTS assay to identify small molecule antagonists of the retinoid-related orphan receptor gamma (ROR-gamma) signaling pathway - cell viability counter screen (AID 1159520); note: nearly all actives have a fitted effect of over 50% in size
Outline: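 Cytotoxicity was read from cellular ATP (CellTiter-Glo luminescence) after 16 hr at 37 C with 1 uM doxycycline induction. The inducer was added 2 hr after compound transfer to Tet-on ROR gamma CHO cells.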

[16] = qHTS assay to identify small molecule agonists of the AP-1 signaling pathway - cell viability counter screen (AID 1159525; calls by dose curve; note: nearly all actives have a fitted effect of over 55% in size)
Outline: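 Intracellular ATP by Cell Titer Glo luminescence (30 min, RT) in the same ME-180 AP-1-bla wells after the 5 h compound exposure at 37 °C. Normalised to tetra n-octyl ammonium bromide and DMSO controls.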

[17] = qHTS assay to identify small molecule agonists of the AP-1 signaling pathway (AID 1159526; calls by dose curve)
[18] = target: Nuclear receptor ROR-gamma (Homo sapiens) (UniProt P51449); experiment: qHTS assay to identify small molecule antagonists of the retinoid-related orphan receptor gamma (ROR-gamma) signaling pathway (AID 1159521; note: nearly all actives have a fitted effect of over 50% in size; note: potency is the fitted concentration of half-maximal effect)
Outline: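 Test compounds were applied to Tet-on RORγ CHO cells 2 h ahead of doxycycline hyclate (1 uM final). Luciferase reporter activity was quantified by luminescence after 16 h at 37 C and 5% CO2.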

[19] = target: Peroxisome proliferator-activated receptor delta (Homo sapiens) (UniProt Q03181); experiment: qHTS assay to identify small molecule antagonists of the peroxisome proliferator-activated receptor delta (PPARd) signaling pathway (AID 743215; active = well fitted inhibition curve with a large enough effect in the signal ratio in the repeat runs, not every such curve was filed as active; the % refers to the signal ratio;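 note: cells stimulated with agonist L165041 at 300 nM final during compound exposure; series mostly up to about 62 µM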)
Outline: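 Here, a reporter line (HEK293H, beta-lactamase under a UAS) measures PPARd signaling. Compounds are tested against agonist L165041 at 300 nM final concentration over 17 h at 37 C, with fluorescence read after substrate.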

[20] = target: Bile acid receptor (Homo sapiens) (UniProt Q96RI1); experiment: qHTS assay to identify small molecule antagonists of the farnesoid-X-receptor (FXR) signaling pathway (AID 743217; active = well fitted inhibition curve with a large enough effect in the signal ratio in the repeat runs, not every such curve was filed as active; the % refers to the signal ratio)
Outline: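 Test compounds are pin-transferred onto FXR-bla HEK 293T cells, then chenodeoxycholic acid is added at 50 uM final. After 16 h at 37 °C, LiveBLAzer B/G substrate is applied for 2 h at room temperature and fluorescence read.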

Measured: Potency

Chain of Peroxisome proliferator-activated receptor delta (Homo sapiens) (Q03181 whole entry, looked up): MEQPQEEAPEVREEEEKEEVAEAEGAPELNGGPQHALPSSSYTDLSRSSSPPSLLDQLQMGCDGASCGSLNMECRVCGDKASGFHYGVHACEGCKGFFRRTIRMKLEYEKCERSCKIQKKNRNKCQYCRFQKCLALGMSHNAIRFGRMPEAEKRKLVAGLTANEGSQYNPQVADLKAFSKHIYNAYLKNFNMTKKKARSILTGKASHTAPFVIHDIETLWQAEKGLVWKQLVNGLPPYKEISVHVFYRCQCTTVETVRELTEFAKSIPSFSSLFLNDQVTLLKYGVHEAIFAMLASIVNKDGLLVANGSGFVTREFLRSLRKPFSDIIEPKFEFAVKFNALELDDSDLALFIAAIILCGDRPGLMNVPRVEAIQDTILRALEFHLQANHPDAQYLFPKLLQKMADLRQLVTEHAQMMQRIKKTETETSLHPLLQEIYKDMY
Chain of Bile acid receptor (Homo sapiens) (Q96RI1 whole entry, looked up): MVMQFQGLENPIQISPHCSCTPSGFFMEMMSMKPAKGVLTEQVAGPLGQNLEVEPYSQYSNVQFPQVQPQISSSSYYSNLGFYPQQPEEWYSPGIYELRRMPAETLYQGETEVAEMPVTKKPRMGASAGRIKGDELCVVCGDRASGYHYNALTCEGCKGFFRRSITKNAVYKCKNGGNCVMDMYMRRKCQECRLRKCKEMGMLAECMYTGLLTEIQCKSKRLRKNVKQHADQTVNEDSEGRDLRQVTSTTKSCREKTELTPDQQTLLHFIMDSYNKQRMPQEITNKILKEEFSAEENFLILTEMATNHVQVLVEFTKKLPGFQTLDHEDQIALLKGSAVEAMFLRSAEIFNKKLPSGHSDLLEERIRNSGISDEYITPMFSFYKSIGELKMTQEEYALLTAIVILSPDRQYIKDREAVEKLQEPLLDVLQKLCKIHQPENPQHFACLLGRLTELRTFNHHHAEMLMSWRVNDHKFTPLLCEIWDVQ
Chain of Vitamin D3 receptor (Homo sapiens) (P11473 whole entry, looked up): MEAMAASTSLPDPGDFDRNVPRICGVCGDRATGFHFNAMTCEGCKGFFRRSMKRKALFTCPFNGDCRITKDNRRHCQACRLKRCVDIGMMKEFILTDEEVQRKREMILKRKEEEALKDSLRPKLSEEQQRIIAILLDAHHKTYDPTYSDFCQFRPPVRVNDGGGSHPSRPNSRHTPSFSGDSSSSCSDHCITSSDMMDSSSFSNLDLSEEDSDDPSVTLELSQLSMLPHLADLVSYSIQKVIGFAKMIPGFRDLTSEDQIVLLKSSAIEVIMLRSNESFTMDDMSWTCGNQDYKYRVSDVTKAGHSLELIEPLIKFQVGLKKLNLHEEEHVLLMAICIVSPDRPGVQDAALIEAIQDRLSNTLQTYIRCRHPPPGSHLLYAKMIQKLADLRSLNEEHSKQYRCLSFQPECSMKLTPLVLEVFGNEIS

CC(C)CCCCCCOC(=O)c1ccccc1C(=O)OCCCCCCC(C)C
not listed: [18] | [19] | [20]
inactive: all other assays above

Oc1c(Br)cc(Br)cc1Br
not listed: [5] | [7] | [8] | [14] | [19] | [20]
inactive: all other assays above

CSc1nnc(C(C)(C)C)c(=O)n1N
not listed: [18] | [20]
inactive: all other assays above

C=CC#N
not listed: [2] | [5] | [18] | [19] | [20]
inactive: all other assays above

CCOc1ccc(N)cc1
not listed: [1] | [14] | [19] | [20]
inactive: all other assays above

Cc1cc(O)ccc1Cl
not listed: [1] | [14] | [20]
inactive: all other assays above

CNCC(O)c1ccc(O)cc1 (centres undefined)
not listed: [1] | [14] | [19] | [20]
inactive: all other assays above

Cc1ccc(N)cc1
not listed: [1] | [2] | [5] | [7] | [8] | [14] | [19] | [20]
inactive: all other assays above

Nc1ncc([N+](=O)[O-])s1
not listed: [1] | [14] | [18] | [19]
inactive: all other assays above

OCC(O)CCl (centres undefined)
not listed: [1] | [5] | [10] | [14] | [18] | [20]
inactive: all other assays above

Nc1nc(N)nc(NC2CC2)n1
inactive and 43.6 µM (active): [9]
not listed: [1] | [7] | [8] | [14] | [18] | [19] | [20]
inactive: all other assays above

Cc1cccc(C)c1N
not listed: [1] | [7] | [8] | [14] | [18] | [19] | [20]
inactive: all other assays above

C[C@]12CC[C@H](O)CC1=CC[C@@H]1[C@@H]2CC[C@]2(C)C(=O)CC[C@@H]12
active: [18] 24.4 µM and 24.3 µM
not listed: [5] | [7] | [8] | [11] | [19] | [20]
inactive: all other assays above

O=C(O)C1C(C(=O)O)C2(Cl)C(Cl)=C(Cl)C1(Cl)C2(Cl)Cl (centres undefined)
not listed: [1] | [7] | [8] | [14] | [19] | [20]
inactive: all other assays above

Oc1ccc(Cl)cc1
not listed: [2] | [5] | [14] | [18] | [19] | [20]
inactive: all other assays above

Cc1cccc(N)c1
not listed: [5] | [14] | [18] | [19] | [20]
inactive: all other assays above

Nc1cccc(Cl)c1
not listed: [14] | [18] | [19] | [20]
inactive: all other assays above

Cc1cccc(C)c1NC(=O)CN1CCCC1=O
not listed: [7] | [8] | [14] | [18] | [19] | [20]
inactive: all other assays above

O=C(O)CCCc1ccc(N(CCCl)CCCl)cc1
not listed: [14] | [15] | [18] | [20]
inactive: all other assays above

COc1cc(-c2ccc(N)c(OC)c2)ccc1N
not listed: [5] | [13] | [14] | [19] | [20]
inactive: all other assays above
